PubChem BioAssay (NCI)
This is part of a sample that, as a whole, favours compounds with a hit. Of some 79,000 tested, about 15% had one in any assay. Unmarked numbers belong to inactive results. Activity calls are given as the source filed them. Cut-off read from the data, not from the text of the source: active = growth inhibition above about 70%; inactive = the rest.

Key:
[1] = NCI Yeast Anticancer Drug Screen. Data for the rad50 strain (AID 155);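 note: 0% = growth of vehicle-only cultures of the same strain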; conditions: S. cerevisiae rad50 strain growth inhibition, stronger effect = higher value
In short: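 Genetically altered yeast (DNA repair pathway); compound treatment; growth inhibition vs vehicle ctrl.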

[2] = NCI Yeast Anticancer Drug Screen. Data for the mec2-1 strain (AID 157); conditions: S. cerevisiae mec2-1 strain, stronger effect = higher value
In short: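 Yeast mec2-1 mutant treated with compound. Readout: growth inhibition vs vehicle controls.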

[3] = NCI Yeast Anticancer Drug Screen. Data for the sgs1 mgt1 strain (AID 161);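 note: 0% = growth of cultures given vehicle only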; conditions: S. cerevisiae sgs1 mgt1 strain, stronger effect = higher value
In short: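 Read-out: growth inhibition vs vehicle controls. Cells: mutant yeast strain deficient in DNA damage repair.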

[4] = NCI Yeast Anticancer Drug Screen. Data for the cln2 rad14 strain (AID 165);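 note: 0% = growth equal to vehicle treated cultures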; conditions: S. cerevisiae cln2 rad14 strain, stronger effect = higher value
In short: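 cln2 rad14 yeast strain; compound exposure; growth inhibition read vs vehicle controls.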

[5] = NCI Yeast Anticancer Drug Screen. Data for the bub3 strain (AID 167); conditions: S. cerevisiae bub3 mutant strain, stronger effect = higher value
In short: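 Yeast carrying a defined mutation is treated with each compound, and growth is compared with that of vehicle-exposed cells to give inhibition.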

[6] = NCI Yeast Anticancer Drug Screen. Data for the mlh1 rad18 strain (AID 175); conditions: S. cerevisiae mlh1 rad18 strain growth inhibition, stronger effect = higher value
In short: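 Yeast w/ defined DNA-repair lesions; compound exposure; growth vs vehicle controls → % inhibition.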

[7] = at 5.0 µM (retest, dose inferred, filed as 0.5)
[8] = at 50.0 µM (retest, dose inferred, filed as 5.0)

Row | SMILES | growth inhibition [1, 7] | growth inhibition [1, 8] | growth inhibition ([1]; at 50.0 µM) | growth inhibition [2, 7] | growth inhibition [2, 8] | growth inhibition ([2]; at 50.0 µM) | growth inhibition [3, 7] | growth inhibition [3, 8] | growth inhibition ([3]; at 50.0 µM) | growth inhibition [4, 7] | growth inhibition [4, 8] | growth inhibition ([4]; at 50.0 µM) | growth inhibition [5, 7] | growth inhibition [5, 8] | growth inhibition ([5]; at 50.0 µM) | growth inhibition [6, 7] | growth inhibition [6, 8] | growth inhibition ([6]; at 50.0 µM)
1 | CN(C)CCN(C)CCC(=O)/C=C/c1ccccc1 | 95% (active) | 99% (active) | 87.9% (active) | 100% (active) | 99% (active) | 84.3% (active) | 98% (active) | 99% (active) | 99.5% (active) | 86% (active) | 99% (active) | 96% (active) | 99% (active) | 99% (active) | 98.2% (active) | 99% (active) | 99% (active) | 99.5% (active)
2 | COc1ccc(Cc2nc3ccc(Cl)cc3[nH]2)cc1 | 4% | 42% | 77% (active) | -4% | 59% | 76.4% (active) | 4% | 78% (active) | 82% (active) | -6% | 14% | 66% | 1% | 44% | 84.3% (active) | 23% | 74% (active) | 86.9% (active)
3 | OCC1(c2ccccc2)OC1c1ccccc1 (configuration not stated) | -156% | -20% | 72.1% (active) | -50% | -27% | 62.6% | -65% | 16% | 37.6% | -66% | -34% | 69.5% | -71% | -51% | 74.8% (active) | -146% | -44% | 68%
4 | O=[N+]([O-])c1ccc(Sc2c3ccccc3nc3ccccc23)nc1 | 94% (active) | 99% (active) | 98.3% (active) | 82% (active) | 99% (active) | 97.5% (active) | 62% | 99% (active) | 97.7% (active) | 83% (active) | 98% (active) | 96.7% (active) | 49% | 99% (active) | 96.5% (active) | 66% | 99% (active) | 97.2% (active)
5 | COc1ccc(CCN2C(=O)C(=O)N(C3CCCCC3)C2=O)cc1OC | -1% | 2% | 75.4% (active) | -1% | 0% | 11.9% | -3% | -3% | 26.9% | -2% | 0% | 12.8% | -2% | -5% | 34.1% | -6% | -8% | 38.4%
6 | [N-]=[N+]=CC(=O)c1ccc(C(=O)C=[N+]=[N-])cc1 | 8% | 95% (active) | 99.2% (active) | 12% | 99% (active) | 99.5% (active) | 10% | 95% (active) | 99.4% (active) | 8% | 98% (active) | 98.7% (active) | 5% | 98% (active) | 99.5% (active) | 11% | 95% (active) | 99.2% (active)
7 | CCN(CC)CCC(=O)c1ccc2c3c(n(C)c2c1)CCCC3 | 0% | 9% | 95.8% (active) | 0% | 9% | 25.2% | -4% | 26% | 83.8% (active) | -5% | 22% | 5.85% | -5% | 42% | 96.3% (active) | 3% | 21% | 78.7% (active)
8 | O=C(O)C(c1ccccc1)c1ccc(-c2ccccc2)cc1 (configuration not stated) | 3% | 82% (active) | 96.7% (active) | -2% | 64% | 96% (active) | 5% | 80% (active) | 97.8% (active) | -7% | 80% (active) | 97% (active) | 1% | 49% | 79% (active) | 0% | 80% (active) | 91.2% (active)
9 | CN(C)CCC1(C2=CCCC2)CC/C(=C\c2ccc(Cl)cc2)C1=O (configuration not stated) | 24% | 86% (active) | 94.3% (active) | 28% | 96% (active) | 94.3% (active) | 26% | 97% (active) | 94% (active) | 31% | 97% (active) | 92.3% (active) | 37% | 98% (active) | 92.2% (active) | 33% | 97% (active) | 87.5% (active)
10 | CC(c1ccccc1)C(C(=O)O)(c1ccccc1)c1ccccc1 (configuration not stated) | 80% (active) | 4% | 99.4% (active) | 76% (active) | 7% | 99.3% (active) | 61% | 26% | 99.7% (active) | 81% (active) | 12% | 99.3% (active) | 76% (active) | -3% | 99.5% (active) | 84% (active) | 8% | 99.3% (active)
11 | CN(/N=C/c1ccc(C(=O)O)cc1)C1=NCCCCN1 | -2% | 29% | 5.85% | -4% | 25% | 3.4% | -2% | 45% | -7.95% | 3% | 12% | 40.5% | 2% | 28% | 3.2% | 1% | 33% | -11.1%
12 | Cc1cc2c(C(C)C)c(O)c(O)c(C=Nc3ccc(C(=O)O)cc3)c2c(O)c1-c1c(C)cc2c(C(C)C)c(O)c(O)c(C=Nc3ccc(C(=O)O)cc3)c2c1O | 14% | 97% (active) | 91.8% (active) | 27% | 98% (active) | 91.2% (active) | 34% | 97% (active) | 61.4% | -3% | 95% (active) | 73.3% (active) | 4% | 98% (active) | 58.5% | 40% | 98% (active) | 86.3% (active)
13 | CCN(CC)CCCCCCNc1cc(Cl)cc2cccnc12 | 18% | 71% (active) | 91.6% (active) | 14% | 64% | 89.9% (active) | 28% | 94% (active) | 97.5% (active) | 26% | 68% | 97% (active) | 42% | 79% (active) | 85.4% (active) | 27% | 84% (active) | 97.5% (active)
14 | CC1CCN(c2cc(-c3cc4ccccc4o3)oc(=O)c2C#N)CC1 | 7% | 1% | 66.5% | 2% | 3% | 56.7% | 3% | 0% | 68.5% | 7% | -1% | 33.1% | 2% | -1% | 39.9% | -5% | 3% | 74.7% (active)
15 | O=c1onc(-c2ccc(Cl)cc2)c2ccccc12 | 8% | 3% | 6.6% | 4% | 3% | 16.4% | 7% | 5% | -1.2% | 5% | 6% | 82.7% (active) | 2% | 6% | 14.4% | -1% | 4% | 8.15%
16 | O=[N+]([O-])C1CCCC(C2=CSC3CCCCC3N2)C1 (configuration not stated) | 5% | -7% | 48.2% | -21% | 10% | 80.8% (active) | -26% | -2% | 63.4% | -4% | 16% | 11.1% | 1% | 29% | 86% (active) | -24% | 36% | 37.9%
17 | Fc1ccc(C2SCc3nc4ccccc4n32)cc1Cl (configuration not stated) | 32% | 78% (active) | 91.3% (active) | 27% | 72% (active) | 93% (active) | 37% | 90% (active) | 94.3% (active) | 24% | 69% | 92.5% (active) | 33% | 88% (active) | 91.8% (active) | 41% | 89% (active) | 92.1% (active)
18 | O=C1C(Br)=C(Br)C(=O)c2ccccc21 | 100% (active) | 95% (active) | 92.5% (active) | 100% (active) | 96% (active) | 94.2% (active) | 100% (active) | 95% (active) | 94.5% (active) | 100% (active) | 95% (active) | 90.9% (active) | 100% (active) | 98% (active) | 96.7% (active) | 99% (active) | 91% (active) | 89.9% (active)
19 | Nc1ccc(S(=O)(=O)N2CCCc3ccccc32)cc1 | 5% | 20% | 83.7% (active) | 7% | 21% | 56.9% | 4% | 34% | 84% (active) | 2% | 23% | 74.2% (active) | 3% | 28% | 82% (active) | 7% | 40% | 74.4% (active)
